Laboratory results from PubChem BioAssay AID1347426 (Functional Genomics Laboratory (NCATS/FGL), 2020).
About 1,400 (4.5%) of roughly 31,000 sequences were called active. This is one part of a sample in which actives are shown more often than they occur.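 Rule for the calls: active = median seed-adjusted z-score above 1 or below -1; inactive = the rest.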

assay: Novel Modifiers of Survival Motor Neuron (SMN) Protein: Gene Identification via Genome-wide siRNA Screen; settings: HEK293T SMN2-luciferase reporter, siRNA knockdown, 72 h; actives lie on both sides;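 note: luminescence tracks full-length SMN protein made from the SMN2 reporter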
Procedure, shortened: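 HEK293T cells stably carrying an SMN2 promoter/splicing cassette–luciferase reporter were reverse-transfected with 1 pmol siRNA per well (druggable-genome library, 3 siRNAs per gene) and grown 72 h at 37 °C. Luminescence, normalized to negative-control siRNA and log10-transformed, was scored as MAD.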

| Sequence | median seed-adjusted z-score |
| --- | --- |
| GGAUCGAGGAAAUAACAAUTT against DDX42 | -2.13 (active) |
| GGGAGAUCUUCGACUCAUATT against ADRBK1 | 0 (inactive) |
| AGGCCUUUCUGGGACCUUATT against ZP4 | 0.0498 (inactive) |
| CCACAUCUCAAGUCCACUUTT against PPP1R1A | -0.529 (inactive) |
| GAGCAGAUCUUUUUAUGCATT against ZNF664 | 1.08 (active) |
| CAAGAUGCUGGAUAAGGAATT against GYS1 | 0.874 (inactive) |
| CCUCAACUCGUGAAGAAGATT against GPRC5A | -0.56 (inactive) |
| ACACCUCUCCGGACACCAATT against IRF3 | 0.0117 (inactive) |
| GAACGUAGAAUGAAAGUAATT against PSMC1 | -2.23 (active) |
| AUAUAACACUUCUACUCUUTT against CMA1 | -0.0475 (inactive) |
| GGAACGAAGAGAACUAGAATT against OFD1 | 0 (inactive) |
| CCAUGCUCCAGUUAUCUUUTT against SLC10A6 | -0.803 (inactive) |
| CCCUGUACGUGUACAUCAUTT against MPG | -0.0888 (inactive) |
| GCUUUUAUCCUAGACAUCATT against PAQR8 | 0 (inactive) |
| GGCAGAACCUAUACCAGAATT against MED6 | -2.15 (active) |
| CAGUGAAUAUGGAACCGGATT against CHD3 | 0.589 (inactive) |
| GAAUGGUCCUAAAACACCATT against NFE2L2 | -0.596 (inactive) |
| GGGAACUUCUUGGAACUUUTT against KLK12 | 0.243 (inactive) |
| GAGUUAUGCAAGACAGUAUTT against MYSM1 | -0.116 (inactive) |
| GGCUACCUGCAUUCACUGATT against SGK1 | -0.659 (inactive) |
| CGACGGUGGAAGACACCUATT against DIRAS2 | -1.25 (active) |
| CAAGUUCUCUUAUCCACCATT against PPP1R15A | 0.539 (inactive) |

| Sequence | median seed-adjusted z-score |
| --- | --- |
| GAGUCUGAAGGAUACUAUUTT against PGAM1 | -0.234 (inactive) |
| GGUUUUGCACAGCGAGGAATT against B3GALT4 | 0.233 (inactive) |
| GGGAUAUUUUCUACGCUUUTT against DNAH5 | -0.45 (inactive) |
| CUAUCAUAGUGACAAGCGATT against GJA5 | 0.707 (inactive) |
| UGAUGACACCAACCACGAATT against CNP | -0.116 (inactive) |
| GCCUAUCAAUUGUUCGGGATT against TTF1 | 1.76 (active) |
| GCAUCUAUGUAACAAAGAUTT against DLG4 | -0.498 (inactive) |
| CAGUGAAACUGCACCUCUATT against TGM1 | -0.286 (inactive) |
| GAUGCAUUCGAUGACCUGATT against PTGES2 | -0.02 (inactive) |
| GAAUGUCCCUGCUCCACAATT against SNAI1 | 0.0196 (inactive) |
| GAGUACAUGUACUACCUGATT against RFX1 | 0.818 (inactive) |
| CUCUUUCAAGUAUGAGACATT against INHA | 0.231 (inactive) |
| AGAUAGUUCUGGAACUGGATT against HES2 | -0.186 (inactive) |
| GGUUGACUCAGAUACUACATT against CENPE | 0.298 (inactive) |
| CUGCUACCUCUGACCCAAATT against DTD1 | -1.58 (active) |
| GCGUCAUGAUGUUCACCUATT against ITGB5 | -0.00882 (inactive) |
| CGUGGAAGGUGAGUAAUAATT against ZBTB40 | 0.187 (inactive) |
| GGAAGUACGUUCCAUACAATT against GALNT17 | 0.392 (inactive) |
| GAAUCCACCUUCGACCUGATT against HMX1 | 1.3 (active) |
| GCAUAUAUCAAGAAUUCAATT against CLIC4 | -0.498 (inactive) |
| GCGGCAAGGGUUUCAAGCATT against FIZ1 | 0.154 (inactive) |
| CAUUUCGACUGGAUCAUAUTT against CLK1 | -0.436 (inactive) |

| Sequence | median seed-adjusted z-score |
| --- | --- |
| AGAACUCACCUCCUGAUUATT against YY1 | 1.94 (active) |
| CGUCAGCGGUUUAGCUGGATT against SLC25A10 | -0.571 (inactive) |
| GCCUUUAUGUCAUCCUCAATT against ZNF626 | 0.185 (inactive) |
| GAGUGGAAGUGUACCAACATT against HCFC1 | 1.47 (active) |
| CAGAUAUGAUUGGUGUAAATT against CABP1 | -0.192 (inactive) |
| CUGUGAAAAUGGGACGGGATT against NDUFA6 | -0.457 (inactive) |
| CCGAAUGAGUUUGAACAUATT against ZNF48 | -0.116 (inactive) |
| AGAUCAAGGUGUACGAGAUTT against KIF26A | -0.428 (inactive) |
| CAAGAACUACAGAUUCGUATT against PPP1R13B | 0.0943 (inactive) |
| GCAACUUGUGAAUCUAGGATT against VCAM1 | 0.19 (inactive) |
| GCUUCAUGACAUCCGCAAATT against CTSL3 | 1.07 (active) |
| GGACAUUGGACUAACCCAATT against EFHB | 0.675 (inactive) |
| GGUUAUAUACCACCUUAUATT against QRSL1 | -0.539 (inactive) |
| GCUAGAGAUUGACCAGAAATT against NUDC | -0.227 (inactive) |
| GGCUAGCCCUAGUAUGGAATT against CCAR1 | -1.18 (active) |
| GAAGCGACUGUUUUAGAAATT against EIF4E3 | 0 (inactive) |
| CAGUGGAUCAAAUAACGCATT against ADAMTS20 | 1.44 (active) |
| GAAGGAAUGAAAUCCGGAATT against TRIM8 | -0.296 (inactive) |
| GCAAUUACAGGCUAGUGAATT against AKAP9 | -1.22 (active) |
| ACAGAACUCGGGACCUUUUTT against H6PD | 0.069 (inactive) |
| GGCUCAACGUAUAAGCGAATT against PIP5K1B | 0.0917 (inactive) |
| GGCUGUUGGUAACCUGAGATT against TF | 0.192 (inactive) |

| Sequence | median seed-adjusted z-score |
| --- | --- |
| CGGUAUUAUUGUCAUUGCATT against UBE2K | 0.497 (inactive) |
| GGAAUGCUAUGAUAGACGATT against GNAQ | -1.23 (active) |
| CAUGGGUGCUUAUAAGUCATT against IL1A | 1.12 (active) |
| ACAACUUCAUAUCCAGCUUTT against ISLR2 | 0.263 (inactive) |
| GAAUGUUCAAGAUCGAUUUTT against RANBP2 | 1.53 (active) |
| UCAACAUCGUCUACCAGGATT against SCNN1D | -1.8 (active) |
| GUUAUACUGUGAGAUCUAATT against GPR160 | -0.278 (inactive) |
| ACAUGAUCUUGGACCUGGATT against CSNK2B | -1.62 (active) |
| CGACGGCACCUGCAAUUUUTT against IMPA2 | 0.0513 (inactive) |
| CCAUCUAUGAGGCGGGAAATT against MFI2 | 0.365 (inactive) |
| CAACCUGCUCUACAGCAAATT against PRSS27 | 1.03 (active) |
| GCAUUUGCAAUGAAGGCUATT against DNER | -0.316 (inactive) |
| CGCACACGUAGAGACCUUATT against PNN | 1.29 (active) |
| GCAAGACCAUCAACAAGAUTT against CHRNE | 0.349 (inactive) |
| GGAAGAAAGUAUAAUAGAATT against MAFG | 0 (inactive) |
| GCCUGGAUAACAUCACUGATT against AIM2 | 0.0646 (inactive) |
| GGAAGAACCAGAGUGUGAATT against C1RL | -0.148 (inactive) |
| GGUUUGCCCUUAUCUUGUATT against RDH10 | -0.28 (inactive) |
| AGAUGAGAACUCUAAGCAATT against CHRM2 | 0.053 (inactive) |
| GAACGAGCUGGAUCCAUUATT against ARSF | 0.111 (inactive) |
| CGAUGGGUAUGAGCCUGGATT against ATHL1 | 0 (inactive) |
| CGGGUAUUGUGGGACUGAATT against USP39 | 0.821 (inactive) |

| Sequence | median seed-adjusted z-score |
| --- | --- |
| CAGUAAGAAGGGUUCAAUATT against BTK | -0.0648 (inactive) |
| GGCGAAUUCCAUACCGUUATT against NEK2 | -0.276 (inactive) |
| GGAAUGUGGUAACAGGAGATT against GMPR2 | 0.232 (inactive) |
| GAACUGACAUGGGAAGAUUTT against DUOX1 | -1.09 (active) |
| GAACCUCAGUUGAGUAUUUTT against RPE | 0.616 (inactive) |
| CCUUCAGUCUUAACUCCAATT against ZKSCAN1 | 0.229 (inactive) |
| CCAAGUCCCAUACAACAAATT against C1S | -0.561 (inactive) |
| GCAAUCUUGUUGUACACCATT against ZNF432 | -0.124 (inactive) |
| CAAUGAGUAUGUGACGGAATT against UNC13A | -2.1 (active) |
| CACAGUGUUUGAGAACUAUTT against RHOA | -0.219 (inactive) |
| GGACAAGGCUAACAUCCCATT against HMGA1 | 0.557 (inactive) |
| GGACAACAUUUGACACCAATT against APOBEC2 | 0.232 (inactive) |
| CGAUGUUGAAGUUACACCATT against ATP13A4 | -1.09 (active) |
| GCCGAAUCCUGAAGAGACATT against QTRTD1 | 0.377 (inactive) |
| CCAUUGGGCUAUGACCUGATT against ACOT4 | -0.158 (inactive) |
| UGACUGCGGAUAUAACUGATT against LMAN2 | -0.0921 (inactive) |
| GGAUAUCUUCUAUGAUCUATT against SMAD7 | -0.25 (inactive) |
| GUAUGAGUGUGACCGGGAATT against MRC2 | -1.34 (active) |
| ACAAAAUUGCUACAUCAAATT against ECHDC1 | 0.554 (inactive) |
| ACACCUACAUGAUGACGCATT against EVX2 | 0.181 (inactive) |
| GAGUCGUUGUCCAUCUUAATT against SR140 | 1.16 (active) |
